PubChem BioAssay (Tox21)
Results filed as inconclusive are left out. A number with no mark means an inactive call. Active and inactive are the calls of the source. Calls follow the shape of the dose curve; as a rule, active = well fitted cell-killing curve with a large enough effect in the repeat runs; inconclusive = weak or mixed curves; inactive = no such curve, though single readings can be large or run the other way. Where a SMILES comes first, the peptide text is derived from it. [ ]: non-standard residue; d: D form. pGlu = O=C1CC[C@@H](C(=O)O)N1

Test: qHTS assay to identify small molecule antagonists of the peroxisome proliferator-activated receptor delta (PPARd) signaling pathway - cell viability counter screen (AID 743213); also: nearly all actives have a fitted effect of over 50% in size
Conditions: PPARd-bla HEK293H viability, CellTiter-Glo luminescence, 17 h; series mostly up to 62 µM
From the text: U.S. Tox21 Program National Center for Advancing Translational Sciences [NCATS] NIH Chemical Genomics Center [NCGC] U.S. Environmental Protection Agency [EPA] National Institutes of Environmental Health Sciences [NIEHS] National Toxicology Program [NTP] U.S. Food and Drug Administration [FDA] Tox21 Assay Overview: The peroxisome proliferator-activated receptors (PPARs) are lipid-activated transcription factors of the nuclear receptor superfamily with three distinct subtypes namely PPAR alpha, PPAR delta (PPARd) and PPAR gamma. All these subtypes heterodimerizes with Retinoid X receptor (RXR) and have different physiological functions. […] To identify the compounds that inhibit PPAR-delta signaling, GeneBLAzer PPAR delta UAS-bla HEK293H cell line (Invitrogen, Carlsbad, CA, USA) containing a beta-lactamase reporter gene under the control of an Upstream Activator Sequence (UAS) was used to screen the Tox21 compound library. The cytotoxicity of the Tox21 compound library against the PPARd-bla cell line was tested in parallel by measuring the cell viability using CellTiter-Glo assay (Promega, Madison, WI) in the same wells.
Tox21 Assay Protocol Summary: PPARd-bla cells were dispensed at 3000 cells/5uL/well in 1536-well black wall/clear bottom plates using a Multidrop Combi (Thermo Fisher Scientific, Waltham, MA) dispenser. After the assay plates were incubated at 37 C and 5% CO2 for 5 h, 23 nL of compounds dissolved in DMSO, positive controls or DMSO only was transferred to the assay plate by a Pintool station (Kalypsys, San Diego, CA), followed by addition of 1ul L165041 (300 nM, final concentration in the wells). The assay plates were incubated at 37 C for 17 h, and then 1 uL of LiveBLAzerTM B/G FRET substrate was added using a Bioraptr Flying Reagent Dispenser (FRD) workstation (Beckman Coulter, Indianapolis, IN, USA). The assay plates were incubated at room temperature for 2 h and fluorescence intensity was measured by an Envision plate reader (PerkinElmer, Shelton, CT). For cell viability readout that measures cytotoxicity, 3 ul/well of CellTiter-Glo reagent was added into the assay plates using a Bioraptr FRD. After 30 min incubation at room temperature, the luminescence intensity in the plates was measured using a ViewLux plate reader (PerkinElmer).
% is scaled to controls: 0 for no effect and ±100 for the full control effect.

Structure (SMILES)	outcome	viability change, negative = cytotoxic
CC(CO)(CO)[N+](=O)[O-]	inactive	–
Nc1ccn([C@@H]2O[C@H](CO)[C@@H](O)[C@@H]2O)c(=O)n1	inactive	–
NO	inactive	–
CCCCOCCOC(=O)CCCCCCCCC(=O)OCCOCCCC	inactive	–
CCCc1nn(C)c2c(=O)[nH]c(-c3cc(S(=O)(=O)N4CCN(C)CC4)ccc3OCC)nc12	inactive	–
Cc1ccccc1N=C(N)N=C(N)N	inactive	–
COc1cc(-c2ccc(=O)[nH]n2)ccc1OC(F)F	inactive	–
O=[N+]([O-])c1cncn1CCN1CCOCC1	inactive	–
CNCCO	inactive	–
COc1ccc2cc1Oc1cc3c(cc1OC)CC[N+](C)(C)[C@H]3Cc1ccc(cc1)Oc1c(OC)c(OC)cc3c1[C@@H](C2)[N+](C)(C)CC3	inactive	–
C[N+](C)(C)CCCCCCCCCC[N+](C)(C)C	inactive	–
C=COCC1CCC(COC=C)CC1 (stereo not given)	inactive	–
CN(C)CCCN(C)CCCN(C)C	inactive	–
O=C1CCCCCCCCCCCCCCO1	inactive	–
CCN1C=CN(C)C1C (stereo not given)	inactive	–
[K+]	inactive	–
CCCn1cc[n+](C)c1C	inactive	–
CC[N+](C)(CC)CCOC(=O)C1c2ccccc2Oc2ccccc21	inactive	–
COc1ccccc1OCC1CNC(=O)O1 (stereo not given)	inactive	–
CC(N)C12CC3CC(CC(C3)C1)C2 (stereo not given)	inactive	–

Structure (SMILES)	outcome	viability change, negative = cytotoxic
CCN(Cc1ccccc1)c1ccccc1	inactive	–
C[C@@H]1CCC[C@H](C)N1	inactive	–
CCCCc1nc(Cl)c(CO)n1Cc1ccc(-c2ccccc2-c2nn[nH]n2)cc1	inactive	–
CCOc1ccccc1OCC	inactive	–
CCNC(=O)[C@@H]1CCCN1C(=O)[C@H](CCCN=C(N)N)NC(=O)[C@H](CC(C)C)NC(=O)CNC(=O)[C@H](Cc1ccc(O)cc1)NC(=O)[C@H](CO)NC(=O)[C@H](Cc1c[nH]c2ccccc12)NC(=O)[C@H](Cc1cnc[nH]1)NC(=O)[C@@H]1CCC(=O)N1 ([pGlu]HWSYGLRP-NHEt)	inactive	–
NC(N)=NCCN1CCCCCCC1	–	2.8% [at 0.575 µM]
CO[Si](C)(OC)c1ccccc1	inactive	–
CCC(=O)OCc1ccccc1	inactive	–
O=S(=O)(O)c1cccc2c(S(=O)(=O)O)cccc12	inactive	–
CC1=CCC(O)(C(C)C)CC1 (stereo not given)	inactive	–
CC(C)(C)c1ccc(-c2ccc(C(C)(C)C)cc2)cc1	inactive	–
CC(C)(C#N)Nc1nc(Cl)nc(NC2CC2)n1	inactive	–
Cc1coc2ccccc2c1=O	inactive	–
CCCCCCCCCCCCSC	inactive	–
CC1OC1C1CCC2(C)OC2C1 (stereo not given)	inactive	–
CNC(=O)Nc1ccc(Cl)c(Cl)c1	inactive	–
O=C1c2ccccc2C(=O)c2cc(O)ccc21	inactive	–
Cc1ncc([C@@H](CCCCCCc2ccc3c(n2)NCCC3)CC(=O)O)cn1	inactive	–
O=S(=O)(O)c1cccc2ccccc12	inactive	–
c1ccc(CCc2ccccc2)cc1	inactive	–
